miR-21 reporter: qHTS Assay for Modulators of miRNAs and/orActivators of miR-21 | HeLa miR-21 FLuc reporter, luciferase, 48 h | AID 2288, 2010 | 340,000 tested, under 10 active | Potency, µM (highest dose often 38.3 µM), inactives show at the top dose activity change, positive = activation, hits mostly activators;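 note: % of control where 0% means no effect; miR-21 action dims this reporter so a rising signal means less miR-21 action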
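Using DMEM plus 10% FBS, HeLa miR-21-FLuc cells are incubated with test compounds (final up to about 40uM) for 48 hours; firefly luciferase signal is then imaged following reagent-mediated lysis.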
PTAP TSG101 blk: qHTS Assay for Iinhibitors of HIV-1 Budding by Blocking the Interaction of PTAP/TSG101; Fluorescence polarization, FITC-PTAP peptide / Tsg101 binding; Potency, µM (highest dose often 115 µM), without a hit: at the highest dose activity change, negative = inhibition, hits mostly inhibitors; 340,000 tested, under 10 active; active = well fitted inhibition curve with a large enough effect in the main read-out, with a control signal flat, not every such curve was filed as active; inconclusive = small, poorly fitted or top-dose-only effect, or effect the other way, or a change in a side signal; inactive = no such curve, though single readings can be large or run the other way; note: potency is the fitted concentration of half-maximal effect; % of control where 0% means no effect
Target sequence (Q99816 whole entry, looked up): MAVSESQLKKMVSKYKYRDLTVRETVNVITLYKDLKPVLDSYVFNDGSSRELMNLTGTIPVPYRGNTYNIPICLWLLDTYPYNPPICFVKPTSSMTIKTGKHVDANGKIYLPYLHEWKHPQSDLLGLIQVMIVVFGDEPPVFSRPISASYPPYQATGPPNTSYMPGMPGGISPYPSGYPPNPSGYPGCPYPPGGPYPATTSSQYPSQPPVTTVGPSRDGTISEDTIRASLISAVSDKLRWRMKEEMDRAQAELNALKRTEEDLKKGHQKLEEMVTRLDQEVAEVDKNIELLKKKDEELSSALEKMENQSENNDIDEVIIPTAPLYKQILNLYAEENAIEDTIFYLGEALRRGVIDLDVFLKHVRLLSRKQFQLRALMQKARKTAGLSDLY
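Steps: Tsg101 binding domain dispensed (10 uM final), compounds pinned in DMSO, FITC-labeled PTAP-motif peptide added (50 nM final); after 20 min binding at room temperature, polarization measured.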
Nrf2 block: Nrf2 qHTS screen for inhibitors; A549 ARE-Fluc reporter, luciferase luminescence, 18-24 h; Potency, µM (doses to about 46 µM), for inactives: top-dose activity change, negative = inhibition, most hits filed as inhibitors; actives 2.1% (n = 360,000); note: potency is the fitted concentration of half-maximal effect; % is set by controls: 0 for no effect and ±100 for the full control effect; nearly all actives have a fitted effect of over 60% in size
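In this cell-based qHTS, ARE-driven firefly luciferase in A549 cells reports Nrf2 activity; the luminescent signal after BugLite lysis is the measured value, with a prior CellTiter-Fluor read for cell health.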
A549 tox: Nrf2 qHTS screen for inhibitors: counterscreen for cytotoxicity | A549 ARE-Fluc cells, CellTiter-Fluor viability, 18-24 h | Potency, µM (doses to about 46 µM), for the others: at the highest dose activity change, negative = cytotoxicity, most hits filed as inhibitors | actives 0.16% (n = 390,000) | AID 504648, 2011; note: potency is the fitted concentration of half-maximal effect; % is set by controls: 0 for no effect and ±100 for the full control effect
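A549 ARE_Fluc cells in 5% FBS OPTI-MEM were exposed to compounds in concentration-response for 18-24 h at 37 deg C. Viability was read by CellTiter-Fluor fluorescence (Ex 405/Em 525) after 30 min, before the luciferase read.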
Nrf2 activator: qHTS of Nrf2 Activators | AREc32 ARE-luciferase reporter (MCF7-derived line), luminescence, 24 h | Potency, µM (titrated, usually from 46.1 µM), for the others: at the highest dose activation, most hits filed as activators | actives 0.31% (n = 410,000) | AID 624171, 2012; note: potency is the fitted concentration of half-maximal effect; % of control where 0% means no effect; nearly all actives have a fitted effect of over 65% in size
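Luminescent ARE reporter assay in AREc32_Fluc cells: overnight plating at 37 deg C, 24 hr compound incubation, Steady-Glo added, 30 min RT before reading.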
GRP78 ERSR act: qHTS for Inducers of the Endoplasmic Reticulum Stress Response (ERSR) in Human Glioma: qHTS. actives 0.02% (n = 420,000). U87-MG GRP78 promoter luciferase reporter, 16 h. Potency, µM, inactives show at the highest dose activation, actives largely listed as activators; note: potency is the fitted concentration of half-maximal effect; series mostly up to about 76 µM; % of control where 0% means no effect; nearly all actives have a fitted effect of over 35% in size
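Stably transfected U87-MG glioma cells carrying a GRP78-based luciferase sensor; 16 h compound incubation. Luminescence end-point read 10 min after Bright-Glo addition at room temperature.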
An asterisk follows results filed as active; ? = inconclusive; · = no result shown. Hits are enriched below; roughly 2.1% of the tested compounds scored in any of these assays. Unless noted, calls come from the whole dose curve; as a rule, active = well fitted curve in the direction sought with a large enough effect; inconclusive = small, poorly fitted or top-dose-only effect, or another doubt; inactive = no such curve, though single readings can be large; an effect the other way counts as inactive or inconclusive.

SMILES	miR-21 reporter	PTAP TSG101 blk	Nrf2 block	A549 tox	Nrf2 activator	GRP78 ERSR act
CN(C#N)c1nc(N2CCOCC2)nc(N2CCOCC2)n1	·	-17.8%	?	-3.0%	-0.6%	-1.1%
CS(=O)(=O)Nc1ccc(N2CCN(c3ccc(C(F)(F)F)cn3)CC2)nc1	12.2%	1.5%	7.31µM*	-7.5%	-0.8%	-5.2%
CCC(=O)OCC(=O)[C@@]1(OC(=O)CC)[C@@H](C)C[C@H]2[C@@H]3CCC4=CC(=O)C=C[C@]4(C)[C@@]3(Cl)[C@@H](O)C[C@@]21C	·	-4.6%	0.0058µM*	-5.2%	5.9%	-1.5%
CCN(CC)CCNC(=O)c1ccc2c(c1NCCO)C(=O)c1ccccc1C2=O	?	-8.3%	3.26µM*	?	-3.5%	-11.5%
CC(C)Cn1c(=O)c2c(nc3n2CCCN3Cc2ccccc2)n(C)c1=O	3.3%	-1.7%	11.6µM*	6.6%	2.6%	-3.9%
O=C(Nc1nnc(-c2ccco2)o1)c1ccc([N+](=O)[O-])s1	-4.6%	-4.5%	20.6µM*	?	1.5%	-3.4%
Cc1oc(-c2ccc(C(=O)NCCc3ccc(Cl)cc3)cc2)nc1CSc1ccccc1	0.4%	·	-2.7%	-1.2%	-0.6%	-0.6%
O=C(C1CC12CCN(Cc1cccc3cccnc13)CC2)N1CCN(Cc2cccs2)CC1 (configuration not stated)	·	·	·	·	·	-2.8%
CC(C)(C)Nc1nc(N2CCCC2)nc(N2CCCC2)n1	-5.1%	-0.7%	?	14.6µM*	0.2%	-0.4%
C=C1C(=O)C23C(O)C1CCC2C12CCCC(C)(COC(C)=O)C1C(O)C3(O)OC2 (configuration not stated)	·	-1.3%	9.2µM*	18.4µM*	-3.5%	-13.6%
Cc1cccc(Nc2nc(N)c([N+](=O)[O-])c(N3CCC(C)CC3)n2)c1	-4.5%	?	18.4µM*	?	0.2%	-4.4%
CCC1CCCCN1S(=O)(=O)c1ccc(C(=O)Nc2nnc(-c3cccs3)o2)cc1 (configuration not stated)	0.3%	-9.9%	5.01µM*	?	-0.5%	-8.7%
Cc1ccc(OCCn2c(CCNC(=O)C3CCCCC3)nc3ccccc32)cc1	-2.1%	·	?	-9.4%	·	-2.5%
O=C(NCc1ccc2c(c1)OCO2)c1cccc(S(=O)(=O)N2CCCCC2)c1	-6.4%	-1.2%	14.6µM*	-8.6%	-0.3%	-5.8%
COc1cccc(C(=O)Nc2nc(-c3ccncc3)cs2)c1	-12.8%	-1.0%	?	0.5%	1.8%	0.1%
CC(C)(C)n1ncc2c(=O)n(Cc3cccc(C#N)c3)cnc21	·	·	·	·	·	-1.0%
Cc1c(CN(C)C(=O)c2cc(-c3ccccc3)nc3ccc(Br)cc23)cnn1C	18.5%	·	9.2µM*	-0.4%	-1.2%	-1.7%
COc1ccc(CN(C)C(=O)c2ccc(COc3ccccc3)cc2)c(OC)c1	-0.1%	-3.4%	?	-4.4%	0.0%	-2.0%
O=C1c2ccccc2C(=O)N1Cc1ccncc1	·	·	9.1%	6.0%	·	·
COc1ccc(/C=C2\SC(=S)N(CCCC(=O)NNC(=O)c3ccccc3O)C2=O)cc1	21.6%	-3.7%	13µM*	-8.4%	-2.8%	-10.1%
C[C@H](CO)N1C[C@H](C)[C@@H](CN(C)S(=O)(=O)c2ccccc2)Oc2c(NC(=O)Nc3ccc(C(F)(F)F)cc3)cccc2C1=O	·	-2.1%	?	-9.2%	-4.6%	-0.6%
CC(=O)N1CCC[C@H]1C(=O)N1CCc2c(cnc(C)c2CNC(=O)/C=C/c2cccs2)C1	·	·	·	·	·	-0.9%
COc1ccc(-c2cc(C(F)(F)F)n3nc(C(=O)N4CCCCC4)cc3n2)cc1	-4.5%	-10.2%	?	-3.9%	-0.4%	2.2%
COc1ccc(C(=O)Nc2ccc(N3CCOCC3)cc2)cc1S(=O)(=O)N1CCOCC1	·	-4.0%	-4.4%	0.6%	0.3%	-0.9%
Cc1ccc(C)c(Nc2nn3c(=O)c4ccc(C(=O)NCCc5ccccc5)cc4nc3s2)c1	2.2%	·	?	8.4%	-1.5%	-3.6%
SMILES	miR-21 reporter	PTAP TSG101 blk	Nrf2 block	A549 tox	Nrf2 activator	GRP78 ERSR act
Cc1ccnc2c(Cl)c(Cl)ccc12	·	·	·	·	·	-3.0%
Cc1ccc(/C=N/n2c(-c3ccccc3)csc2=S)cc1	·	·	·	·	·	-1.7%
COc1cccc2cc(C(=O)NCc3ccc(C)cc3)c(=O)oc12	-1.5%	-0.2%	-9.3%	0.6%	-0.1%	-0.2%
Cc1ncc2c(c1CNC(=O)c1cncs1)CCN(C(=O)c1ccc(C(F)(F)F)cc1)C2	·	·	·	·	·	-5.8%
Cc1noc(/C=C/Nc2ccc(F)cc2F)c1[N+](=O)[O-]	-38.5%	-7.8%	5.1%	-20.5%	2.82µM*	-2.6%
COc1cccc(-c2nc(=S)c3c(o2)CCCC3)c1	-64.5%	-2.0%	16.6%	-0.6%	11.2µM*	0.0%
O=C(Nc1cccc(C(F)(F)F)c1)C1CCN(S(=O)(=O)c2ccc(N3CCCC3=O)cc2)CC1	?	-4.5%	13µM*	?	-0.3%	-5.1%
CC(C)(CO)NC(=O)c1cnn(-c2ncc3c(n2)-c2ccccc2CC3)c1C1CC1	·	·	·	·	·	5.7%
O=C(/C=C/Nc1ccc(F)cc1F)c1ccco1	2.0%	-1.2%	?	?	6.31µM*	-12.2%
NS(=O)(=O)c1ccc(S(=O)(=O)N2CCN(c3nc(-c4ccccc4)nc4ccccc34)CC2)cc1	·	·	23.1µM*	-11.6%	·	·
CC1CCN(c2nc3nonc3nc2Nc2ccc(F)cc2)CC1	13.4%	-0.6%	9.2µM*	?	3.9%	-10.4%
COc1ccccc1NS(=O)(=O)c1ccc2c(c1)NC(=O)C(C)S2 (configuration not stated)	17.0%	-2.6%	0.0%	-16.7%	4.4%	-4.6%
Fc1cccc(Cl)c1C1Nc2cccc3cccc(c23)N1	0.2%	-5.1%	-21.4%	-9.3%	?	2.5%
CCN(CC)c1nc(C#N)nc(N2CCOCC2)n1	·	·	23.1µM*	-3.5%	·	-3.2%
Cc1ccc(OCC(=O)N/N=C/C=C/c2ccco2)c(Br)c1	-0.1%	0.5%	-4.9%	0.4%	26.4%	?
CN1C2=CC=CC=CC2=[N+](C)C12C=CC(=[N+]([O-])[O-])C=C2[N+](=O)[O-] (configuration not stated)	0.5%	-0.5%	23.1µM*	18.4µM*	2.5%	2.7%
O=C(Cc1ccc(Cl)cc1Cl)Nc1ccncc1	22.9%	6.3%	16.4µM*	3.1%	0.1%	-4.1%
CC1CCN(c2nc(-c3ccccc3O)nc3ccccc23)CC1	0.7%	-1.1%	27.6%	-9.6%	3.0%	-1.2%
O=C(NCc1cccs1)C(=O)NCC(c1ccco1)N1CCN(c2ccccc2F)CC1 (configuration not stated)	12.6%	-2.9%	20.6µM*	10.3%	-0.2%	-3.2%

Screening data (PubChem)
